# Measurements published in PubChem BioAssay AID651900 (Broad Institute, 2012).
# The list shows a part of the results. Active and inactive are the calls of the source. The rule behind the calls is not given here.
# Experiment: NIH3T3 cell viability loss – plate reader, cherry-pick, two tests, cytotoxicity control, dose response (AID 651900)
# Details: activity: test 2 concentration series, at 26 µM
Compound,outcome,activity [%]
CS(=O)(=O)N1[C@H](C(=O)NCc2ccncc2)[C@@H](CO)[C@@H]2Cn3c(ccc(C4=CCCCC4)c3=O)[C@@H]21,inactive,–
O=C(CSc1n[nH]c(-c2cccnc2)n1)Nc1ccnc2ccccc12,inactive,-10.2
CN1c2ccc(-c3ccccc3)cc2[C@H]2[C@H](CCN2C(=O)Cc2ccccn2)[C@H]1CO,inactive,–
CC(=O)c1ccc(N2CCN(C(=O)c3ccc4nc[nH]c4c3)CC2)cc1,inactive,-0.738
Cc1nc(=O)c(-c2ccccc2)c(C)n1-c1ccc(Br)cc1,inactive,-4.55
Cc1c(OC(C)C(=O)NCC2CCC(C(=O)O)CC2)ccc2c1oc(=O)c1ccccc12 (stereo not given),inactive,1.67
